Drawing on PubChem BioAssay (NCI), this text covers growth for 38 compounds.

This is part of a sample that, as a whole, favours compounds with a hit. Of some 83,000 tested, about 20% had one in any assay.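 Method: cells in 96-well plates; compound added at one concentration; 48 h incubation; percent growth measured; values under 10 scored active.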 Calls of active or inactive are those of the source.

The first assay concerns NCI/ADR-RES ovarian. The assay can be described thus: NCI-60 one-dose screen, 48 h (100 = growth as untreated, 0 = no growth, -100 = all killed). The note with it: 10 µM unless noted.
As for `Cc1ccc(/C=C/CC(=O)Nc2ccc(C(=O)Nc3ccc(F)cc3N)nc2)cn1`, the growth is 53.6% (inactive). The same measure, in the same setting: the figure for `O=C1[C@@H]2Cc3c([nH]c4ccccc34)[C@H](c3c(Cl)cccc3Cl)N2C(=O)CN1C1CCN(Cc2ccccc2)CC1` is 18.5% (inactive); for `C#CCOc1ccc(C(Nc2ccc(OC)cc2)c2nnnn2C2CCCCC2)cc1` (configuration not stated) it is 88.1% (inactive); for `COc1cc(C(=O)c2cc(C(C)=O)c3c4ccccc4ccn23)cc(OC)c1OC` it is 27.9% (inactive). As for `Cc1[nH]nc2ccc(-c3nc4cnc(N5CCN(C)CC5)cn4c3Nc3ccc(F)cc3Br)cc12`, the growth was 49.4% (inactive). Turning to `O=C(Nc1cccc(Cl)c1)Nc1nc2ccc(-c3cccc4ccccc34)cc2s1`, the growth was 57.5% (inactive). With `O=C(NNc1nc2cc(F)c(F)cc2n2cccc12)c1ncccn1`, the growth was 10.1% (inactive). Turning to `CN1CCN(c2ccc(NC(=O)Nc3ccc4c(ccn4-c4cccc(C(N)=O)n4)c3)cc2C(F)(F)F)CC1`, the growth is 94.5% (inactive).

Turning to `O=C(Nc1ccc(Cl)cc1)Nc1nc2ccc([N+](=O)[O-])cc2s1`, the growth was -6.91% (active). `NC(=O)c1c(NC(=O)c2cccc(OC(F)(F)F)c2)sc2c1CCC(=O)C2`: the growth was 57.5% (inactive).

On to `O=C(/C=C1\C=CN(CCCCO)c2ccccc21)n1ccc2ccccc21`, for which the growth was 105% (inactive).

Consider `O=C1c2c(c3c4cccnc4[nH]c3c3ccc4ccccc4c23)C(=O)N1CCN1CCNCC1`, for which the growth was 81.4% (inactive). On the same count and under the same terms, for `O=C(Nc1ccccc1)Nc1nc2ccc([N+](=O)[O-])cc2s1` the value was 2.34% (active); for `Cc1cc(Cl)cc(NS(=O)(=O)c2ccc(-c3cnc(C4CC4)o3)cc2)c1`, 10.1% (inactive); for `CCOC(=O)C1=C(C)Nc2nc3ccccc3n2C1c1cccc(Br)c1` (configuration not stated), 59% (inactive). Regarding `CCOC(=O)c1nn(-c2ccc(C)cc2)c(=O)c2c(N)c(C#N)c(-c3ccc(OC)cc3)cc12`, the growth was 106% (inactive).

In the case of `Cc1ccc(NC(=O)c2cccc(CN3CCN(C)CC3)c2)cc1Oc1ccc(-c2[nH]nc3ncnc(N)c23)cc1`, the growth was 101% (inactive). Consider `O=C1c2c(c3c4cc(Br)ccc4[nH]c3c3ccc4ccccc4c23)C(=O)N1CCN1CCCCC1`, for which the growth was 6.23% (active). Still for that read-out and setting: the figure for `CC(C)(C)OC(=O)N1CCN(S(=O)(=O)/N=C2\NC(=O)NC2=C(Cl)Cl)CC1` is 99% (inactive).

A further assay concerns T-47D breast. Described as above. The settings on record: 10 µM unless noted.
Take `CCN1C(=O)N(CC)C2SC(N/N=C/c3cccs3)=NC21` (configuration not stated): the growth is 68.8% (inactive). With `O=C1NC(=O)/C(=C/c2ccc(OCc3cc4ccccc4nc3Cl)cc2)S1`, the growth is 87.8% (inactive). The same measure, in the same setting: the figure for `O=C(NNc1nc2cc(F)c(F)cc2n2cccc12)c1ccncn1` is 15.1% (inactive). Turning to `C#C[C@]1(O)CC[C@H]2[C@@H]3CC=C4c5sc(Nc6nc(C)cc(OC)n6)nc5CC[C@]4(C)[C@H]3CC[C@@]21C`, the growth was 59% (inactive). On to `CCNC(=O)Oc1ccc(/C(=C(/C)c2ccc(Cl)cc2)c2ccc(OCCN3CCCC3)cc2)cc1`, for which the growth is 56.8% (inactive).

`O=C(NNc1nc2cc(F)c(F)cc2n2cccc12)c1cccnn1`: the growth is 13.7% (inactive). Consider `O=C(O)CNS(=O)(=O)c1ccc(Oc2ccc(S(=O)(=O)NCC(=O)O)cc2)cc1`, for which the growth was 95.5% (inactive). On to `Cc1cc(NS(=O)(=O)c2ccc(-c3cnc(C4CC4)o3)cc2)ccc1I`, for which the growth is 32.5% (inactive). The same measure, in the same setting: for `COc1ccc(C(=O)c2c(N)c(C#N)cn2-c2cccc(OC)c2)cc1` the value was 16% (inactive). Turning to `COc1ccc(CCN2C(=O)CSC2=S)cc1OC`, the growth was 52.7% (inactive). In the case of `Cc1ccc(/C=C/CC(=O)Nc2ccc(C(=O)Nc3ccc(F)cc3N)cc2)cn1`, the growth was 28.6% (inactive). The same measure, in the same setting: the figure for `O=C(NNc1nc2cc(F)cc(F)c2n2cccc12)c1ccncn1` is -1.57% (active); for `C[C@H]1[C@H](C)CC[C@]2(COC(=O)c3cccnc3)CC[C@]3(C)C(=CC[C@@H]4[C@@]5(C)CCCNC(C)(C)[C@@H]5CC[C@]43C)[C@H]12` it is 61% (inactive). The same measure, in the same setting: the figure for `Fc1ccccc1/C=C(/C1=NCCN1)n1cnc2ccccc21` is 99.1% (inactive); for `COc1ccc(CN2C(=O)/C(=C/c3nc(CO)cs3)SC2=S)cc1` it is 53% (inactive); for `O=C(Nc1cc(F)cc2cccnc12)c1cnc(N2CCOCC2)cn1` it is 23.9% (inactive). On the same count and under the same terms, the figure for `CC1OC(O[C@@H]2[C@H](O)C(CO)OC(O[C@H]3COC(O[C@H]4CC[C@]5(C)[C@H]6CC[C@]78OC[C@@]9(CCC(C)(C)C[C@H]97)[C@H](O)C[C@@]8(C)[C@]6(C)CC[C@H]5C4(C)C)[C@@H](OC4OC(CO)[C@@H](O)[C@@H](O)[C@@H]4O)[C@@H]3O)[C@H]2OC2OC[C@@H](O)[C@@H](O)[C@@H]2O)[C@@H](O)[C@@H](O)[C@H]1O` (some centres not stated) is -54.6% (active). As to `C#C[C@]1(O)CC[C@H]2[C@@H]3CC=C4c5sc(Nc6cccc(Cl)n6)nc5CC[C@]4(C)[C@H]3CC[C@@]21C`, the growth was 25.8% (inactive). With `Cc1ccc(/C=C/CC(=O)Nc2ccc(C(=O)Nc3ccc(F)cc3N)nc2)cn1`, the growth is 10.8% (inactive).

`O=C1[C@@H]2Cc3c([nH]c4ccccc34)[C@H](c3c(Cl)cccc3Cl)N2C(=O)CN1C1CCN(Cc2ccccc2)CC1`: the growth was 76.8% (inactive).

Turning to `C#CCOc1ccc(C(Nc2ccc(OC)cc2)c2nnnn2C2CCCCC2)cc1` (configuration not stated), the growth was 94.1% (inactive). Consider `COc1cc(C(=O)c2cc(C(C)=O)c3c4ccccc4ccn23)cc(OC)c1OC`, for which the growth was 24.8% (inactive). For the compound `Cc1[nH]nc2ccc(-c3nc4cnc(N5CCN(C)CC5)cn4c3Nc3ccc(F)cc3Br)cc12`, the growth is 38.9% (inactive). On the same count and under the same terms, for `O=C(Nc1cccc(Cl)c1)Nc1nc2ccc(-c3cccc4ccccc34)cc2s1` the value was 11.2% (inactive). With `Cc1cc(C(=O)Nc2ccc(SC#N)cc2)c(C)o1`, the growth was 84.1% (inactive). Still for that read-out and setting: the figure for `O=C(NNc1nc2cc(F)c(F)cc2n2cccc12)c1ncccn1` is 14.8% (inactive); for `CN1CCN(c2ccc(NC(=O)Nc3ccc4c(ccn4-c4cccc(C(N)=O)n4)c3)cc2C(F)(F)F)CC1` it is 80.6% (inactive); for `O=C(Nc1ccc(Cl)cc1)Nc1nc2ccc([N+](=O)[O-])cc2s1` it is -25.9% (active). Still for that read-out and setting: the figure for `NC(=O)c1c(NC(=O)c2cccc(OC(F)(F)F)c2)sc2c1CCC(=O)C2` is 28.1% (inactive); for `O=C(/C=C1\C=CN(CCCCO)c2ccccc21)n1ccc2ccccc21` it is 99.6% (inactive); for `O=C1c2c(c3c4cccnc4[nH]c3c3ccc4ccccc4c23)C(=O)N1CCN1CCNCC1` it is 99.2% (inactive). Still for that read-out and setting: for `O=C(Nc1ccccc1)Nc1nc2ccc([N+](=O)[O-])cc2s1` the value was -14.3% (active); for `Cc1cc(Cl)cc(NS(=O)(=O)c2ccc(-c3cnc(C4CC4)o3)cc2)c1`, 36.1% (inactive). Take `CCOC(=O)C1=C(C)Nc2nc3ccccc3n2C1c1cccc(Br)c1` (configuration not stated): the growth is 88.1% (inactive).

Consider `CCOC(=O)c1nn(-c2ccc(C)cc2)c(=O)c2c(N)c(C#N)c(-c3ccc(OC)cc3)cc12`, for which the growth is 102% (inactive). Still for that read-out and setting: for `Cc1ccc(NC(=O)c2cccc(CN3CCN(C)CC3)c2)cc1Oc1ccc(-c2[nH]nc3ncnc(N)c23)cc1` the value was 82.6% (inactive); for `O=C1c2c(c3c4cc(Br)ccc4[nH]c3c3ccc4ccccc4c23)C(=O)N1CCN1CCCCC1`, 43.3% (inactive). On the same count and under the same terms, the figure for `CC(C)(C)OC(=O)N1CCN(S(=O)(=O)/N=C2\NC(=O)NC2=C(Cl)Cl)CC1` is 75.3% (inactive).
